This is part of a sample that, as a whole, favours compounds with a hit. Of some 79,000 tested, about 15% had one in any assay. Values without a mark were called inactive. Active and inactive are the calls of the source. Rule as the data show it: active = growth inhibition above about 70%; inactive = the rest.

20 compounds from PubChem BioAssay (NCI) can be followed below.

Assay [1] is described as follows: NCI Yeast Anticancer Drug Screen. Data for the rad50 strain (AID 155).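 Also: 0% = growth of vehicle-only cultures of the same strain.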 The note with it: S. cerevisiae rad50 strain growth inhibition; at 50.0 µM; stronger effect = higher value. In outline: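 Readout: growth inhibition relative to vehicle-treated cultures. Compound exposure was carried out in a genetically defined yeast strain deficient in DNA damage repair.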
Assay [2] can be described thus: NCI Yeast Anticancer Drug Screen. Data for the mec2-1 strain (AID 157). The note with it: S. cerevisiae mec2-1 strain, at 50.0 µM, stronger effect = higher value. In a few lines: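 mec2-1 yeast strain, carrying an alteration in DNA damage repair or cell cycle control, was exposed to compounds; growth inhibition was measured relative to vehicle-treated controls.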
Assay [3] can be described thus: NCI Yeast Anticancer Drug Screen. Data for the sgs1 mgt1 strain (AID 161).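 Also: 0% = growth of cultures given vehicle only.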 The note with it: S. cerevisiae sgs1 mgt1 strain, at 50.0 µM, stronger effect = higher value. In a few lines:
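Compounds are added to genetically altered yeast, and growth is compared with cultures given vehicle alone to give percent inhibition.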

A short description of assay [4]: NCI Yeast Anticancer Drug Screen. Data for the cln2 rad14 strain (AID 165).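 Also: 0% = growth equal to vehicle treated cultures.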 The note with it: S. cerevisiae cln2 rad14 strain, at 50.0 µM, stronger effect = higher value. In outline: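 Yeast carrying cln2 and rad14 alterations (cell cycle control and DNA damage repair) were exposed to compounds. Growth inhibition was measured against vehicle-treated controls.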
Assay [5] in a line: NCI Yeast Anticancer Drug Screen. Data for the bub3 strain (AID 167). The note with it: S. cerevisiae bub3 mutant strain, at 50.0 µM, stronger effect = higher value. In outline:
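Readout: yeast growth inhibition, expressed relative to vehicle-only wells. The test organism is a mutant strain from a panel with lesions in DNA repair or checkpoint genes.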

Assay [6] can be described thus: NCI Yeast Anticancer Drug Screen. Data for the mlh1 rad18 strain (AID 175). The note with it: S. cerevisiae mlh1 rad18 strain growth inhibition; at 50.0 µM; stronger effect = higher value. In outline: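 Growth inhibition of the yeast strain was measured after compound exposure and expressed relative to vehicle-treated controls. The strain carries defined defects in DNA damage repair.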

For `O=[N+]([O-])c1ccc(N/N=C\C2CC=C3c4ccccc4CCC3C2/C=N\Nc2ccc([N+](=O)[O-])cc2[N+](=O)[O-])c([N+](=O)[O-])c1` (stereo not given), the growth inhibition in assay [1] is 0.75%; in assay [2], 3.1%; in assay [3] it was -15.1%; in assay [4], -9.7%; in assay [5], -3.3%; in assay [6], -5.85%.

On to `ClCc1nnc(-c2ccccc2)o1`, for which the growth inhibition in assay [1] is 14.8%; in assay [2], -2.9%; in assay [3], -16.2%; in assay [4], -43%; in assay [5], -16.2%; in assay [6], -4.75%.

Regarding `COc1cc(/C=C/c2ccc([N+](=O)[O-])cc2[N+](=O)[O-])ccc1O`, the growth inhibition in assay [1] was 24.3%; in assay [2] it was 8.5%; in assay [3] it was 28.6%; in assay [4], 19.1%; in assay [5], 9.25%; in assay [6], 25.9%.

As for `[N-]=[N+]=NC1(Cc2ccccc2)C(=O)c2cccc3c2N(CCC3)C1=O` (stereo not given), the growth inhibition in assay [1] is 4.25%; in assay [2], 8.55%; in assay [3], -0.65%; in assay [4], 16.2%; in assay [5], 25.7%; in assay [6], -11.2%.

In the case of `Cn1c(=O)c2[nH]c(Br)nc2n(C)c1=O`, the growth inhibition in assay [1] was -12%; in assay [2] it was -13.4%; in assay [3], 5.4%; in assay [4] it was -4.25%; in assay [5], 13.3%; in assay [6] it was -12.2%.

In the case of `C=Cc1c2ccccc2cc2c1ccc1ccccc12`, the growth inhibition in assay [1] was 89.3% (active); in assay [2] it was 95.2% (active); in assay [3], 93.5% (active); in assay [4], 87.2% (active); in assay [5], 93.3% (active); in assay [6], 95.2% (active).

For the compound `O=C(N=Nc1c(O)[nH]c2ccccc12)c1ccncc1`, the growth inhibition was -10.8% in assay [1]; 2.15% in assay [2]; -9.25% in assay [3]; -19.4% in assay [4]; -7.4% in assay [5]; 11.1% in assay [6].

As to `O=c1c2c3c(sc2nc2n1N=CN(c1ccc(Cl)cc1)C2)CCCC3`, the growth inhibition is 8.7% in assay [1]; 6% in assay [2]; 7.7% in assay [3]; -5.45% in assay [4]; -4.7% in assay [5]; -32% in assay [6].

On to `C=C(C)C1CC(=O)C2(C)C(C1)OC(=O)C2C(=O)OCC` (stereo not given), for which the growth inhibition in assay [1] is 11.6%; in assay [2] it was -0.65%; in assay [3] it was -8.3%; in assay [4], 8.95%; in assay [5] it was 0.1%; in assay [6] it was -6.65%.

For `COC(=O)CC(c1ccc(OC)cc1)c1cc2c(cc1OC)OCO2` (stereo not given), the growth inhibition was 3.45% in assay [1]; 3.75% in assay [2]; 2.75% in assay [3]; 7.5% in assay [4]; 18.3% in assay [5]; 15.5% in assay [6].

On to `CC1=C(C)CP(=O)(c2ccccc2)C1`, for which the growth inhibition is 16.6% in assay [1]; -5.2% in assay [2]; -0.7% in assay [3]; -8.65% in assay [4]; -3.9% in assay [5]; -35.4% in assay [6].

Consider `CC(C)CCCC(C)[C@H]1CCC2[C@@H]3CCC4Cc5nc6c(nc5C[C@]4(C)C3CC[C@@]21C)CC1CC[C@@H]2C(C[C@@H](O)[C@@]3(C)C2C[C@@H]2OC4(CCC(C)CO4)C(C)[C@@H]23)[C@@]1(C)C6` (stereo not given in full), for which the growth inhibition in assay [1] is -19.6%; in assay [2], 1.65%; in assay [3], -21.8%; in assay [4], -15%; in assay [5], -10.9%; in assay [6], -8.65%.

As to `CCC(=O)Cc1cnccn1`, the growth inhibition is -47.1% in assay [1]; -32.5% in assay [2]; -12.3% in assay [3]; -10.1% in assay [4]; -9.15% in assay [5]; -12.4% in assay [6].

Turning to `O=C1CC(C(F)(F)F)(C(F)(F)F)O1`, the growth inhibition in assay [1] is 11.3%; in assay [2] it was 19.4%; in assay [3], -8.75%; in assay [4], -58.2%; in assay [5], 13.6%; in assay [6], -19%.

As to `COc1cc(N=Nc2ccc(N)nc2N)c(OC)cc1N=Nc1ccc([N+](=O)[O-])cc1`, the growth inhibition in assay [1] was 12.6%; in assay [2] it was 23%; in assay [3] it was 1.8%; in assay [4] it was 21.6%; in assay [5], 9.4%; in assay [6], 27.1%.

Regarding `O=C(O)c1ccc2c(c1C(=O)O)C(=O)OC2(c1ccc(O)cc1)c1ccc(O)cc1`, the growth inhibition in assay [1] was -14.8%; in assay [2], 11.7%; in assay [3] it was -21.6%; in assay [4] it was -21.8%; in assay [5] it was -10.9%; in assay [6] it was 4.85%.

For the compound `O=C(O)/C=C(\Br)C(=O)O`, the growth inhibition is 16.1% in assay [1]; -4.1% in assay [2]; -1% in assay [3]; -11.4% in assay [4]; -5.4% in assay [5]; 5.3% in assay [6].

`CC1CC(C)(C)NC(c2ccccc2)O1` (stereo not given): the growth inhibition in assay [1] is 1.75%; in assay [2] it was -5%; in assay [3], 1.3%; in assay [4] it was 10.1%; in assay [5] it was -14.4%; in assay [6], 29.4%.

Consider `Cc1cc2c(=O)cc(-c3ccccc3)oc2c(C(N)=O)c1C`, for which the growth inhibition in assay [1] was 15.3%; in assay [2] it was 19.9%; in assay [3], 27.5%; in assay [4] it was -2.95%; in assay [5], 14.8%; in assay [6], 1.55%.

Turning to `Cc1ccc(N=N/C(=N/NC(=O)c2ccccc2)c2ccc(N(CCC#N)CCC#N)cc2C)cc1`, the growth inhibition is 0.85% in assay [1]; 3.3% in assay [2]; -9.65% in assay [3]; -16.3% in assay [4]; -3.25% in assay [5]; -40% in assay [6].
